Source: PubChem BioAssay (NCATS)
Inconclusive results are not listed. Calls of active or inactive are those of the source. Calls come from the whole dose curve; as a rule, active = well fitted curve in the direction sought with a large enough effect; inconclusive = small, poorly fitted or top-dose-only effect, or another doubt; inactive = no such curve, though single readings can be large; an effect the other way counts as inactive or inconclusive.

Tests used:
[1] = target: Nuclear receptor subfamily 1 group I member 3 (Homo sapiens) (UniProt Q14994); assay: qHTS for Constitutive Androstane Receptor (CAR) Antagonist screened against the NCATS CANVASS Library (AID 1347372); details: HepG2-hCAR-CYP2B6 luciferase, CITCO-stimulated antagonist mode; series mostly up to 46.1 µM
Nuclear receptor subfamily 1 group I member 3 (Homo sapiens), sequence (Q14994 whole entry, looked up): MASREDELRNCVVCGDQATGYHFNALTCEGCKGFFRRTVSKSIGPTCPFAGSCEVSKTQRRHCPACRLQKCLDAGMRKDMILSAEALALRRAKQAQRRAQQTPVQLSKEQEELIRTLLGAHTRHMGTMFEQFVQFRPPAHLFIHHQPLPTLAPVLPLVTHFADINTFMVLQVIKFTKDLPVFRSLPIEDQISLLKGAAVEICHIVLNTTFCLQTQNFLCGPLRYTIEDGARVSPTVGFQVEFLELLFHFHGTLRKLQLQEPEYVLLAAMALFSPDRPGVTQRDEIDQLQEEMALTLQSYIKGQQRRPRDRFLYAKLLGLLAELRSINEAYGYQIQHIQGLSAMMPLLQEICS
Summary of the method: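 HepG2 cells stably carrying hCAR and CYP2B6-2.2kb luciferase reporter, 2500 cells/well, compound with 50 nM CITCO agonist for 24hr at 37C. ONE-Glo luminescence measured CAR activity; CellTiter-Fluor read viability.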

[2] = target: Nuclear receptor subfamily 1 group I member 3 (Homo sapiens) (UniProt Q14994); assay: qHTS for Constitutive Androstane Receptor (CAR) Agonist screened against the NCATS CANVASS Library (AID 1347373); details: HepG2-hCAR-CYP2B6 luciferase reporter, ONE-Glo luminescence; series mostly up to 46.1 µM
Summary of the method: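 HepG2-hCAR-CYP2B6 cells, 2500/well, attached 4hr; cpd + PK11195 1.5uM final; 24hr 37C 5% CO2. CellTiter-Fluor viability read, then ONE-Glo luminescence for CAR activation.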

[3] = qHTS for Hypoxia signaling pathway (HIF-1) antagonists against the NCATS CANVASS Library (AID 1347374); details: HRE-bla ME-180 cells, HIF-1 beta-lactamase reporter, CoCl2; series mostly up to 38.3 µM
Summary of the method: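 HRE-bla ME-180 cells in medium with 0.5% dialyzed FBS received compounds (11-point series) plus CoCl2 (60 uM addition stock) for 17 hrs at 37C. Beta-lactamase activity read with CCF4 (405 nm ex, 460/530 nm em); CellTiter-Glo viability measured in same wells.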

[4] = qHTS for Hypoxia signaling pathway (HIF-1) agonists against the NCATS CANVASS Library (AID 1347375); details: HRE-bla ME-180 cells, HIF-1 beta-lactamase reporter, 17 h; series mostly up to 38.3 µM
Summary of the method: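 ME-180 HRE-bla reporter cells; 2,000/well, 0.5% dialyzed FBS; cpd added after 5 h, 17 h 37C/5% CO2; CCF4-AM 2 h RT; FRET 460/530 nm; CellTiter-Glo viability same wells, 30 min.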

[5] = 10-beta competent E. coli microbial cell viability qHTS against the NCATS CANVASS Library (AID 1347376); details: E. coli 10-beta viability, BacTiter-Glo ATP luminescence, overnight; series mostly up to 46.1 µM
Summary of the method: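 E. coli 10-beta, 0.2 OD; cpds 11-pt; o/n 37C, 5% CO2; BacTiter-Glo 20 min RT; luminescence (ATP) = viable cells. Daunomycin ctrl.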

[6] = DH5-alpha competent E. coli microbial cell viability qHTS against the NCATS CANVASS Library (AID 1347377); details: BacTiter-Glo ATP luminescence, overnight; outcome: at 46.1 µM (top of the series); series mostly up to 46.1 µM
Summary of the method: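 qHTS, 11-pt; E. coli DH5-alpha, 0.2 OD; o/n 37C/5% CO2; BacTiter-Glo, 20 min RT; luminescence.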

[7] = qHTS for H2AX Agonists against the NCATS CANVASS Library (AID 1347378); details: CHO-K1 H2AX phosphorylation, HTRF TR-FRET, 3 h; series mostly up to 76.9 µM
Summary of the method: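 CHO-K1, 1000 cells/well, o/n 37C; cpd several conc, 3 hr 37C, 0.76% DMSO; lyse 30 min RT; cryptate anti-pH2AX(S139) + d2 anti-H2AX, 24 hr RT; HTRF 665/620.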

[8] = qHTS for Inflammasome Signaling Inhibitors: IL-1-beta AlphaLISA screen against the NCATS CANVASS Library (AID 1347379); details: THP-1 LPS/ATP, IL-1B AlphaLISA secretion, 16 h; outcome: at 57.5 µM (top of the series); series mostly up to 57.5 µM
Summary of the method: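 THP-1 cells pretreated 1 hr with compound (up to 57.5 uM final), then stimulated with LPS (250 ng/mL final) and ATP (1.25 mM final). Secreted IL-1B measured by AlphaLISA after 16 hr; glyburide as positive control.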

[9] = qHTS for Antimalaria activity screened against the NCATS CANVASS Library (AID 1347380); details: P. falciparum Dd2 growth, SYBR Green fluorescence, 72 h; series mostly up to 28.7 µM
Summary of the method: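 Dd2 strain, infected erythrocytes 2.5% Hct final / 0.3% parasitemia. 11-pt qHTS titration, 72 h, 37C, 5% O2, 5% CO2. Lysis buffer + SYBR Green, 18 h, fluorescence 485/535 nm.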

[10] = Inflammasome Signaling qHTS Counterscreen: IL-1-beta AlphaLISA counterscreen against the NCATS CANVASS Library (AID 1347381); details: Purified IL-1beta AlphaLISA signal interference counterscreen; series mostly up to 57.5 µM
Summary of the method: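 Cell-free interference check: compounds added to medium spiked with 4 pg purified IL-1β. Anti-IL-1β acceptor beads (6 ug/mL) with 0.6 nM biotinylated antibody added for 1 h at RT, then streptavidin donor beads (24 ug/mL) for 30 min in the dark. AlphaLISA read at 680/615 nm.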

[11] = Cytotoxicity qHTS for assessment of Hepg2 cells membrane integrity screened against the NCATS CANVASS Library (AID 1347387); details: HepG2 LDH release (CytoTox-ONE) fluorescence, 5 h; series mostly up to 46.1 µM
Summary of the method: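 qHTS, 11-pt conc. series, 0.59 nM - 46 uM final; HepG2 2000 cells/well, overnight attachment; 5 hr compound exposure 37C/5% CO2; CytoTox-ONE, 10 min RT; fluorescence ex560/em590 = LDH from damaged membranes.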

[12] = qHTS for Activators of p53 Stress Response Pathway screened against the NCATS CANVASS Library (AID 1347388); details: p53RE-bla HCT-116, beta-lactamase reporter, 16 h; series mostly up to 46.1 µM
Summary of the method: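 p53RE-bla HCT-116 cells (4000/well) were pre-incubated for 5 h, then treated with compound (11 points) for 16 h at 37C. After 2 h with CCF4, the 460/530 nm ratio gave reporter activation; CellTiter-Glo measured viability.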

[13] = qHTS assay for small molecule disruptors of mitochondrial membrane potential screened against the NCATS CANVASS Library (AID 1347389); details: HepG2 mitochondrial membrane potential, m-MPI red/green ratio, 1.5 h; series mostly up to 46.1 µM
Summary of the method: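 HepG2, 2,000 cells/well, attached overnight; compound 1 hr, 37C, 5% CO2; Mito-MPS dye 30 min, 37C; fluorescence 535 nm (monomer) and 590 nm (aggregate); decreased 590/535 ratio = depolarization.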

[14] = Secretion counterscreen for inhibitors of the SERCaMP assay screened against the NCATS CANVASS Library (AID 1347390); details: SH-SY5Y constitutive GLuc secretion, luminescence, 20 h; series mostly up to 76.6 µM
Summary of the method: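 SH-SY5Y-GLuc STOP cells; 4 h attach; cpds 0.001 - 77 uM (qHTS, 11 pts), 20 h 37C/5% CO2; coelenterazine in glow buffer; luminescence, 5 s exposure.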

[15] = qHTS for activators of Nrf2/ARE signaling pathway screened against the NCATS CANVASS Library (AID 1347391); details: ARE-bla HepG2, beta-lactamase reporter, 16 h; series mostly up to 46.1 µM
Summary of the method: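 Plate ARE-bla HepG2 cells at 2000/well and let them settle 5 h. Pin-transfer compounds in DMSO, incubate 16 h at 37C. Load CCF4 for 2 h at room temperature and read blue/green fluorescence.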

[16] = qHTS for activators of dead-cell proteases activity screened against the NCATS CANVASS Library (AID 1347392); details: HepG2 cytotoxicity, dead-cell protease luminescence, 5 h; series mostly up to 46.1 µM
Summary of the method: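 HepG2 cells, 2000/well, attached 18 h at 37C, then exposed to compounds (11-point qHTS) for 5 h. Dead-cell protease release read as luminescence from cell-impermeant AAF-aminoluciferin substrate after 15 min at room temperature.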

[17] = qHTS for inhibitors of ER calcium dysfunction: SERCaMP assay screened against the NCATS CANVASS Library (AID 1347393); details: SH-SY5Y GLuc-SERCaMP secretion, thapsigargin, luminescence; series mostly up to 76.6 µM
Summary of the method: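 SH-SY5Y GLuc-SERCaMP, 1000 cells/well, 4 h attach; cpd 16 h, 37C/5% CO2; thapsigargin (added as 6x 600 nM) 4 h; coelenterazine; luminescence. Reduced reporter release = ER Ca stabilization.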

[18] = Vero-766 cells viability qHTS against the NCATS CANVASS Library: Counterscreen for Zika virus inhibition assay (AID 1347394); details: Vero 766 viability, CellTiter-Glo luminescence, 72 h; series mostly up to 46.1 µM
Summary of the method: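 Vero 766, no virus; 1000 cells/well; o/n attach; cpd 11-pt; 72 h, 37C, 5% CO2; CTG luminescence; cell-free media wells = 100% inhibition.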

[19] = qHTS for inhibitors of Wild type Zika virus screened against the NCATS CANVASS Library (AID 1347396); details: Vero cells, Zika virus CPE, CellTiter-Glo, 72 h; series mostly up to 45.9 µM
Summary of the method: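 Protection against wild-type Zika cytopathic effect is measured in African green monkey Vero 766 cells exposed to an 11-point compound series. Surviving cells are quantified by CellTiter Glo luminescence after 72 h.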

[20] = Viability qHTS for inhibitors of the SERCaMP assay screened against the NCATS CANVASS Library (AID 1347400); details: SH-SY5Y SERCaMP cells viability, CellTiter-Glo, 48 h; series mostly up to 92.2 µM
Summary of the method: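 SH-SY5Y SERCaMP MJH297 cells, 1000/well; 4 h settle, 37C/5% CO2; pin-transferred cpds; 48 h; CellTiter-Glo lum. Pos ctrl bortezomib 0.0001 - 4.6 uM.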

Measured: outcome

NCCc1c[nH]c2ccc(O)cc12
inactive: [1] | [2] | [3] | [4] | [5] | [6] | [7] | [8] | [9] | [10] | [11] | [12] | [13] | [14] | [15] | [16] | [17] | [18] | [19] | [20]

NCCc1c[nH]c2ccccc12
inactive: [1] | [2] | [3] | [4] | [5] | [6] | [7] | [8] | [9] | [10] | [11] | [12] | [13] | [14] | [15] | [16] | [17] | [18] | [19] | [20]
